Results as given in the supplement of paper PMC8540655.
Unmarked numbers belong to inactive results.

Tested on: Aedes aegypti larvae
Assay: larval motility relative to same well at 0 h (fraction); higher = more motile (less active compound), active = 0.4 or less
Conditions: 10 µM
Outline: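 Relative motility is the score of a well divided by its own score at the first recording. Movies were made with INVAPP at 0, 2 and 24 h, each having 200 frames at 100 ms intervals. Larvae of Aedes aegypti, from 18–24 h hatches in pond salt solution with yeast at 25 °C, sat at about 10 per well (100 µL) in 96-well plates with compounds at 10 µM and 1% v/v DMSO. Solvent and larvicide control wells were included on every plate, and values are medians of three independent larval batches.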

| SMILES | larval motility (2 h) | larval motility (24 h) |
| --- | --- | --- |
| COc1cc(C(C(=O)NC2CCCCC2)N(C(=O)Cc2c[nH]c3ccccc23)c2ccc(C(C)C)cc2)cc(OC)c1OC (stereo not given) | 1.42 | 1.32 |
| CNC(=O)C1O[C@@H](n2cnc3c(NCc4cccc(I)c4)nc(Cl)nc32)[C@H](O)[C@@H]1O (stereo not given in full) | 0.688 | 0.817 |
| COC1CC2CCC(C)C(O)(O2)C(=O)C(=O)N2CCCCC2C(=O)OC(C(C)CC2CCC(OCCO)C(OC)C2)CC(=O)C(C)/C=C(\C)C(O)C(OC)C(=O)C(C)CC(C)/C=C/C=C/C=C/1C (stereo not given) | 0.921 | 1.02 |
| CCOC(=O)N[C@@H]1CC[C@@H]2[C@@H](C1)C[C@H]1C(=O)O[C@H](C)[C@H]1[C@H]2/C=C/c1ccc(-c2cccc(F)c2)cn1 | 1.18 | 0.624 |
| Cc1[nH]c2ccccc2c1CCNCc1ccc(/C=C/C(=O)NO)cc1 | 1.05 | 1.18 |
| Cc1ccc(N2CCC(CCOc3ccc(S(C)(=O)=O)cc3)CC2)nn1 | 0.943 | 0.683 |
| O=C(NCCN1CCCCC1)c1cccc(C(F)(F)F)c1 | 0.912 | 1.4 |
| CS(=O)(=O)c1ccc(Oc2ccc(Cl)cc2)cc1 | 0.907 | 1.02 |
| CCc1nc(N)nc(N)c1C#CCc1ccccc1 | 0.589 | 0.658 |
| CN(C)c1[nH]c(=O)ncc1F | 1.24 | 1.3 |
| CCC[C@H](NC(=O)[C@@H]1[C@H]2CCC[C@H]2CN1C(=O)[C@@H](NC(=O)[C@@H](NC(=O)c1cnccn1)C1CCCCC1)C(C)(C)C)C(=O)C(=O)NC1CC1 | 0.881 | 0.577 |
| FC(F)(F)Oc1ccc(Nc2ccc3cccc(Cl)c3n2)cc1 | 0.563 | 0.29 (active) |
| C[C@H](c1cccc2ccccc12)N(C)Cc1ccccc1 | 1.02 | 1.26 |
| Cc1nc2ccc(Oc3ccccc3)cc2c2c1CCN2CCc1ccccc1 | 0.607 | 0.774 |
| CC(C)(C)NC(=O)[C@@H]1C[C@@H]2CCCC[C@@H]2CN1C[C@@H](O)[C@H](Cc1ccccc1)NC(=O)[C@H](CC(N)=O)NC(=O)c1ccc2ccccc2n1 | 1.43 | 1.49 |
| CC[C@H](NC(=O)[C@H](C)NC)C(=O)N1C[C@@H](O)C[C@H]1Cc1c(-c2[nH]c3cc(F)ccc3c2C[C@@H]2C[C@H](O)CN2C(=O)[C@H](CC)NC(=O)[C@H](C)NC)[nH]c2cc(F)ccc12 | 0.407 | 0.89 |
| O=c1oc2ccc(Br)cc2cc1CSc1ncc[nH]1 | 0.806 | 0.972 |
| O=P(O)(O)C(CCCc1cccc(Oc2ccccc2)c1)S(=O)(=O)O (stereo not given) | 0.663 | 0.88 |
| Cc1ccc(NC(=O)c2cc(Cl)ccc2O)cc1 | 0.656 | 0.616 |
| Oc1c(C(Nc2nc3ccccc3s2)c2ccc(OC(F)F)cc2)ccc2cccnc12 (stereo not given) | 0.53 | 1.26 |
| N#Cc1c(F)c(Cl)c(NCc2ccccc2)c(C#N)c1F | 0.585 | 0.978 |
| O=C(Nc1nnc(-c2ccc(Cl)cc2)o1)c1nc2ccccc2s1 | 0.919 | 1.05 |
| Cc1cc(CCCOc2c(C)cc(-c3noc(C(F)(F)F)n3)cc2C)on1 | 1.46 | 0.903 |

| SMILES | larval motility (2 h) | larval motility (24 h) |
| --- | --- | --- |
| CN(C(=O)C1(c2ccc(Cl)cc2)CCC1)c1ccccc1 | 1.1 | 1.21 |
| Cc1ccccc1NC(=O)Nc1cccc([N+](=O)[O-])c1 | 1.19 | 1.34 |
| COc1ccc(SC(=O)N[C@H](CCC(=O)O)C(=O)O)cc1 | 0.861 | 0.93 |
| Nc1nc(Nc2ccc3nc(-c4ccc(F)cc4)cc(N)c3c2)cc(-c2ccccc2)n1 | 0.547 | 0.261 (active) |
| NC1C2CC3CC(C2)CC1C3 (stereo not given) | 0.973 | 1.31 |
| Clc1cc(Cl)c2c(c1)CCc1ccccc1C2n1ccnc1 (stereo not given) | 0.769 | 0.987 |
| COc1cc(Cc2cnc(N)nc2N)cc(OC)c1OC | 0.864 | 0.829 |
| O=c1nc(N2CCN(CC3CCCCC3)CC2)sc2c([N+](=O)[O-])cc(C(F)(F)F)cc12 | 0.712 | 1.04 |
| Nc1nc(O)ncc1F | 0.641 | 1.04 |
| O=C(Nc1ccc(F)cc1)c1nn(-c2ccccc2)c(=O)cc1Cl | 1.14 | 0.91 |
| O=S(=O)(NCB(O)O)c1cc2c(Cl)ccc(Cl)c2s1 | 0.568 | 0.742 |
| CNc1nc(=O)[nH]cc1F | 0.634 | 0.909 |
| O=C(NN1C(=O)[C@@H]2C3C=CC([C@H]4C[C@@H]34)[C@@H]2C1=O)c1ccc(C(F)(F)F)cc1 | 0.844 | 0.599 |
| Cc1c(CN(C)C(=O)/C=C/c2cnc3c(c2)C(C)(C)C(=O)N3)oc2ccccc12 | 1.24 | 1.15 |
| N#CCN1C(=O)COc2cc(F)c(N3C(=O)c4ccccc4C3=O)cc21 | 0.915 | 1.91 |
| O=C(NC1CCCc2c1[nH]c1ccc(Cl)cc21)c1ccccn1 (stereo not given) | 1.38 | 1.01 |
| NC[C@H]1O[C@H](O[C@H]2[C@H](O)[C@@H](O[C@H]3O[C@H](CO)[C@@H](O)[C@H](N)[C@H]3O)[C@H](N)C[C@@H]2N)[C@H](N)C[C@@H]1O | 0.727 | 1.43 |
| CC[C@@]1(O)C(=O)OCc2c1cc1n(c2=O)Cc2cc3c(CN(C)C)c(O)ccc3nc2-1 | 0.831 | 0.876 |
| CC(C)Oc1ccc(-c2nc(-c3cccc4c3CC[C@@H]4NCCO)no2)cc1C#N | 1.2 | 1.25 |
| O=C(CP(=O)(O)O)NCCc1cccc(Oc2ccccc2)c1 | 2.12 | 1.06 |
| c1cnc(NCc2ccc(CNc3ncccn3)cc2)nc1 | 1.23 | 0.598 |
| N#Cc1cc([N+](=O)[O-])ccc1Oc1ccccc1Cl | 1.05 | 1.15 |
